TDP1 block: TDP1 (human) enzyme inhibition | Q9NUW8 | recombinant TDP1, AlphaScreen DNA substrate cleavage | Potency, µM (highest dose often 130 µM), inactives show top-dose activity change, negative = inhibition, hits mostly inhibitors | actives 0.28% (n = 350,000) | AID 485290; further: potency means the concentration at half of the fitted maximal effect; nearly all actives have a fitted effect of over 40% in size
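Enzyme-compound mixtures sat 15 min at room temperature, followed by a 5 min reaction with 15 nM final substrate and 10 min with AlphaScreen beads. Recombinant human Tdp1 was used at 1 nM final.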
CtBP-E1A blk: CtBP/E1A binding inhibition; activity change, % (test concentration not listed); actives 0.49% (n = 340,000); AlphaScreen GST-E1A/His-CtBP binding, 1536-well; active compounds read low; in the data active means activity change below about -65%; inconclusive means mostly about -30% to -63%
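Protein mix (5X: 125 nM each GST-E1A, His-CtBP) was incubated with pinned compound 2 h at 37 deg C in dark, in 50 mM Tris pH 8.0 buffer with 300 mM NaCl. Glutathione donor and nickel acceptor beads followed; AlphaScreen signal read after 1 h.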
Six1-Eya2 inh: Six1/Eya2 interaction inhibition | Q15475+O00167 | AlphaScreen GST-Six1/His-Eya2 binding, biochemical; active compounds read low | activity change, % (test concentration not listed) | actives 0.56% (n = 360,000) | AID 651725; in the data active means activity change below about -65%; inconclusive means mostly about -30% to -63%
Target sequence (O00167 whole entry, looked up): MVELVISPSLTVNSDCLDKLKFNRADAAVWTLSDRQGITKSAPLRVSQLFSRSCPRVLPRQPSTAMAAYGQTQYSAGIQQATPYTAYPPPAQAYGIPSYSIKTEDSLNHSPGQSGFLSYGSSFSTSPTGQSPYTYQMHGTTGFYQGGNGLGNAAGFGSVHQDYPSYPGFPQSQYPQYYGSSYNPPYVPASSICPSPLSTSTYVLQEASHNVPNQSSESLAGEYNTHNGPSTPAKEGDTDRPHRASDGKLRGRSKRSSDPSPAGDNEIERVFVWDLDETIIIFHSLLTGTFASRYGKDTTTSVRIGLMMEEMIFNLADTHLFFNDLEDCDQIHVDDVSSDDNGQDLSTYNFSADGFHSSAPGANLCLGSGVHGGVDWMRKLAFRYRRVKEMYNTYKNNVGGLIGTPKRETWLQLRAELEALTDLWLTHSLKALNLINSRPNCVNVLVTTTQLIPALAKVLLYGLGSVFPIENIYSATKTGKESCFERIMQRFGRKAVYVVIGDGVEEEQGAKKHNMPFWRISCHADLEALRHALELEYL
Target sequence (Q15475 whole entry, looked up): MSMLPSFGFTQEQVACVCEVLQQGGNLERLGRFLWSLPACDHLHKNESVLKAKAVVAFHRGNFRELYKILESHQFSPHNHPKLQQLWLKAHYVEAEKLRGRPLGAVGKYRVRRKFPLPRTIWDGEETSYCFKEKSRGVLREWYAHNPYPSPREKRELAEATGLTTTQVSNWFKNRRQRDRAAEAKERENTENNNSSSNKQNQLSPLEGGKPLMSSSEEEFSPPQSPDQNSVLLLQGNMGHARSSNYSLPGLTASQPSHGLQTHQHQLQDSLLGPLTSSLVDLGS
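Compounds are tested against tagged Six1 and Eya2 proteins bridged by glutathione donor and nickel acceptor beads; after a one-hour incubation at 37 °C without light, AlphaScreen emission is recorded.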
IL-1B inflam inh: inflammasome signaling inhibition, IL-1 beta readout | activity change, % at 57.5 µM | actives 4.7% (n = 360,000) | THP-1 LPS/ATP IL-1B secretion, AlphaLISA, 16 h; active compounds read low; in the data active means activity change below about -50%; inconclusive means mostly about -30% to -49%
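THP-1 cells pretreated 1 hr with compounds (up to 57.5 uM final), then stimulated with LPS (250 ng/mL final) plus ATP (1.25 mM final); secreted IL-1B measured by AlphaLISA after 16 hr, decreased signal indicating inhibition.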
TDP1 cell noCPT: qHTS for Inhibitors of human tyrosyl-DNA phosphodiesterase 1 (TDP1): qHTS in cells in absence of CPT. DT40 Tdp1-/- hTDP1 cells, no CPT, ATP luminescence, 48 h. Potency, µM (highest dose often 46.2 µM), for inactives: top-dose activity change, negative = growth inhibition, hits mostly inhibitors. actives 15% (n = 420,000). AID 686978, 2013; further: potency means the concentration at half of the fitted maximal effect; nearly all actives have a fitted effect of over 55% in size
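Stably hTDP1-transfected Tdp1-null chicken DT40 cells were treated with library compounds minus camptothecin and grown for at least 48 hr at 37 °C, after which cellular ATP was quantified by luminescence.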
TDP1 cell CPT: growth inhibition of DT40 Tdp1-/-;hTDP1 cells with camptothecin (screen for TDP1 inhibitors); chicken DT40 Tdp1-/-;hTDP1 cells + 20 nM CPT, ATP luminescence, 48 h; Potency, µM (series often up to 46.2 µM), for the others: at the top dose activity change, negative = growth inhibition, most hits filed as inhibitors; actives 12% (n = 420,000); further: potency means the concentration at half of the fitted maximal effect; nearly all actives have a fitted effect of over 55% in size
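Cell growth measured by CellTiter-Glo luminescence after a minimum 48 h, 37 C compound exposure with 20 nM CPT in Tdp1-knockout DT40 cells stably expressing hTDP1, seeded 400/well; qHTS titration format.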
Starred values were filed as active, the others as inactive; ? = inconclusive; . = not tested or not shown; [ ] = dose if it differs, or a comment. Hits are enriched below; roughly 18% of the tested compounds scored in any of these assays. Unless noted, the call rests on the fitted dose curve; in most records, active means well fitted curve in the direction sought with a large enough effect; inconclusive means small, poorly fitted or top-dose-only effect, or another doubt; inactive means no such curve, though single readings can be large; an effect the other way counts as inactive or inconclusive. On the % scale 0 is the no-effect control and ±100 the full control effect.

SMILES	TDP1 block	CtBP-E1A blk	Six1-Eya2 inh	IL-1B inflam inh	TDP1 cell noCPT	TDP1 cell CPT
CCOc1cc(/C=N/NC(=O)CNc2ccc(C)cc2)ccc1OC(=O)c1ccccc1	9%	10	-10	?	?	29µM*
CCOc1ccc(-c2nn3c(-c4ccc(OC)cc4)nnc3s2)cc1	3%	.	.	.	.	.
Cc1ccc(S(=O)(=O)N2CCC(C(=O)OCC(=O)N3CCCCC3C)CC2)cc1C (configuration not stated)	.	4	-1	17	-20%	?
CCOC(=O)COc1c(OC)cc(Cl)cc1C1Nc2ccccc2C(=O)N1c1ccc(F)cc1 (configuration not stated)	0%	7	4	-6	?	?
Cc1nn(Cc2ccc(F)cc2Cl)c(C)c1[N+](=O)[O-]	-1%	0	5	-1	-13%	-3%
CC1CN(S(=O)(=O)c2cccc(C(=O)NCCC3=CCCCC3)c2)CC(C)O1 (configuration not stated)	.	-5	8	3	21µM*	12µM*
CCOC(=O)c1ccc(N2CCN(c3cccc(OC)c3)CC2)c(NC(=O)Nc2ccc(OCC)cc2)c1	8%	.	.	.	-23%	?
O/N=C/c1cccc[n+]1CCCCCC[n+]1ccccc1/C=N/O	3%	2	4	-6	14%	4%
COc1ccc(CCNc2ccc(S(=O)(=O)N3CCCC3)cc2[N+](=O)[O-])cc1	5%	-29	?	-22	?	15µM*
COc1ccccc1S(=O)(=O)N(C)C[C@@H]1Oc2ncc(-c3ccc(C)cc3)cc2C(=O)N([C@H](C)CO)C[C@@H]1C	.	-5	-8	-13	16µM*	?
O=C(CSc1nc2c(c(=O)[nH]1)CCC2)Nc1ccccc1C(F)(F)F	9%	.	.	.	-2%	8%
COc1cc(Cl)c(C)cc1Nc1c2c(nc3ccccc13)CCC2	6%	.	.	.	1.5µM*	2.1µM*
Cc1ccc2nc(SCC(=O)N3c4ccccc4CC3C)c(C)cc2c1 (configuration not stated)	-9%	8	13	-11	15µM*	23µM*
CN(C)c1ccc(N=Cc2nc(-c3ccccc3)oc2OC(=O)c2cccc(Br)c2)cc1	3%	-18	-22	?	16µM*	?
CCCCC(=O)Nc1ccc(C(=O)Nc2ccc(S(=O)(=O)Nc3nccc(C)n3)cc2)cc1	-3%	-3	-9	16	10%	-23%
COc1cccc(C(N)CC(=O)O)c1 (configuration not stated)	0%	.	.	.	.	.
CCOC(=O)CNCCC(=O)c1ccc(Br)cc1	5%	-4	1	?	6.5µM*	5.8µM*
Fc1ccc(NC(=S)Nc2ccccc2Cl)cc1	-1%	-3	-3	0	?	-10%
CC(C)(C)c1ccc(Oc2ccc(NC(=O)c3ccco3)cn2)cc1	0%	.	-2	-12	1.6µM*	1.8µM*
COc1cc(C(=O)C(O)c2ccc(O)c(OC)c2)ccc1O (configuration not stated)	.	9	5	6	1%	-4%
C/C(=N\NC(=O)COc1ccccc1-c1ccccc1)c1ccccn1	6%	-25	-65*	-7	2.6µM*	2.6µM*
Cc1c(C(=O)Nc2cccc(Cl)c2)oc2ccc(S(=O)(=O)N(C)C3CCCCC3)cc12	8%	.	.	.	21µM*	?
CC1=NN(C(=O)c2ccc(Cn3nc(C)c([N+](=O)[O-])c3C)o2)C(O)(C(F)(F)F)C1 (configuration not stated)	-3%	3	3	17	?	-26%
Cc1nc(C(=O)N2CCCC(C(=O)c3cccc(OC(C)C)c3)C2)cs1 (configuration not stated)	3%	-4	11	14	15µM*	10µM*
COc1ccc(/C=N/NC(=O)C(=O)Nc2ccccn2)cc1OC	0%	0	1	31	-14%	15%
SMILES	TDP1 block	CtBP-E1A blk	Six1-Eya2 inh	IL-1B inflam inh	TDP1 cell noCPT	TDP1 cell CPT
O=C(CSc1nc(=O)n2ccccc2n1)Nc1ccc2c(c1)OCO2	.	-6	-10	-10	-27%	-10%
CCc1nc2c(C#N)c(-c3ccc(Cl)cc3)ccn2n1	2%	-1	-4	-2	-17%	-8%
CCCCCCCCCCCCN1[C@@H](CC(=O)OC)c2cc(C(F)(F)F)ccc2S1(=O)=O	.	16	9	38	13µM*	?
CCN(CC)CCN(Cc1cc2cc(C)cc(C)c2[nH]c1=O)C(=S)NCc1ccco1	0%	11	17	0	23µM*	26µM*
O=C1CCC/C=C\C[C@H](CC(=O)N(CCO)Cc2ccccc2)C(=O)N2CCC[C@@H]2CO1	1%	4	6	10	-14%	-2%
CCN(CC)CCCNC(=O)Cn1nc(N2CCN(c3ccccc3OC)CC2)ccc1=O	3%	.	.	.	?	-28%
CCCc1cnc2c(c1SCc1cccc(C)c1)c(=O)n(C)c(=O)n2C	-8%	.	.	.	?	16µM*
CC1CC(C(=O)Nc2ccccc2)C(=O)O1 (configuration not stated)	.	-17	4	4	2%	1%
CC(=O)N(C(C)=O)c1ccc2nc(C)[nH]c(=O)c2c1	2%	-7	-1	9	-18%	-8%
Cc1ccc(S(=O)(=O)N2CCOCC2)cc1NC(=O)CNCc1ccccn1	9%	-94*	-69*	16	23%	?
COc1ccc(-c2csc(NC(=O)CS(=O)(=O)c3ccccc3)n2)c(OC)c1	.	2	-11	?	?	?
CCc1nn2c(=O)cc(COC(=O)c3cccc(NC(=O)c4ccccc4Cl)c3)nc2s1	1%	.	.	.	?	?
Nc1nc2c(F)cccc2s1	0%	6	7	28	2%	-3%
COc1ccc(N2CC(C(=O)OCC(=O)Nc3ccccc3C)CC2=O)cc1 (configuration not stated)	-13%	2	-4	1	-13%	-10%
O=C(Nc1ccc(F)c(Cl)c1)Nc1csc2ccccc12	.	3	1	-70*	3.7µM*	5.2µM*
COc1ccccc1Nc1cc(C(=O)NCCCN2CCOCC2)c2ccccc2n1	-1%	3	3	-5	?	5%
CNC(=S)N/N=C/c1cc(C)n(-c2ccc(Cl)c(Cl)c2)c1C	10%	-10	-17	-8	?	23µM*
COc1ccccc1CCNC(=O)Cn1c(=O)oc2ccccc21	18µM*	-3	4	4	?	21µM*
COc1cc(C=O)ccc1Oc1nc(Nc2ccc(F)cc2F)nc(N2CCOCC2)n1	5%	.	-3	-56*	?	?
